# Source: PubChem BioAssay (NCATS)
# Values joined by “and” are separate entries in the source; they are usually repeats but may differ in a detail not shown here. Equal values may be shown once. Results filed as inconclusive are left out. Values without a mark were called inactive. Active and inactive are the calls of the source. Unless noted, the call rests on the fitted dose curve; in most records, active means well fitted curve in either direction with a large enough effect (not every such curve was filed as active); inconclusive means small, poorly fitted or top-dose-only effect, or another doubt; inactive means flat fitted curve, though single readings scatter.
# Assays:
# [1] = AP1 Signaling Pathway (AID 357); details: ME-180 (cervical carcinoma) AP-1-bla reporter, EGF-induced, beta-lactamase ratio, 5 h; further: on the % scale 0 is the no-effect control and ±100 the full control effect
# Method in brief: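 AP-1-bla ME-180 cells with beta-lactamase reporter under AP-1 response element, stimulated with EC50 EGF; compounds titrated, 5 hours at 37 degrees Celsius. CCF4 read at 460/530 nm ratio; positive and negative modulators judged by AC50.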
# [2] = target: Cytochrome P450 1A2 (Homo sapiens) (UniProt P05177); assay: p450-cyp1a2 (AID 410; calls by dose curve; further: potency means the concentration at half of the fitted maximal effect;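 on activity change, negative = inhibition: -100% = full effect of reference inhibitor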); details: recombinant CYP1A2, luciferin-ME demethylation, luminescence; series mostly up to 57 µM
# Chain of Cytochrome P450 1A2 (Homo sapiens) (P05177 whole entry, looked up): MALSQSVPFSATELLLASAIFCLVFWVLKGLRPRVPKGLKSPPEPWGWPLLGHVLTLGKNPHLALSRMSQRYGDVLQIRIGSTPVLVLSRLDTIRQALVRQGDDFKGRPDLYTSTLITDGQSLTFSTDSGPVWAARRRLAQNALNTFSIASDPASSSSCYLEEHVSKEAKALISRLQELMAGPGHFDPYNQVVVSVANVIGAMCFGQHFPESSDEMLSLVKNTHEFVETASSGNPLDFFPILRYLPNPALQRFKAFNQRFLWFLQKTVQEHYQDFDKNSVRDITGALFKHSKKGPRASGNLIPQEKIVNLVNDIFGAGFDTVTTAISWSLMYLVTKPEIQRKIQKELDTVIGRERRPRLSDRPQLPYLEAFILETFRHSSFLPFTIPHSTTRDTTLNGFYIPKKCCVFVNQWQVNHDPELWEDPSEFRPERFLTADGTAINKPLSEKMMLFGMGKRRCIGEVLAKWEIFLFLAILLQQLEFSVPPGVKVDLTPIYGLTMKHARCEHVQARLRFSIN
# Method in brief: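 20nM CYP1A2 with 100uM Luciferin-ME (at Km) in 100mM KPO4; compound preincubated 10 min, NADPH regeneration added, 60 min at room temperature. Luciferin quantified by luminescence after detection reagent; normalized to 57 uM furafylline.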
# [3] = Cell Viability - BJ (AID 421; calls by dose curve;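 further: potency means the concentration at half of the fitted maximal effect; cells exposed to compound for 40 hours at 37 °C before readout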); details: BJ fibroblast viability, qHTS
# Method in brief: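 Normal human BJ foreskin fibroblasts, 1500/well in complete medium, treated 40 hr at 37 °C. Cellular ATP by CellTiter-Glo luminescence; normalized to DMSO and 100 uM tamoxifen, AC50 from Hill fit.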
# [4] = Cell Viability - Jurkat (AID 426;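 active means dose-dependent loss of cell ATP signal giving a full or clear fitted curve, ranked by lower potency value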; further: potency means the concentration at half of the fitted maximal effect); details: qHTS
# Method in brief: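 Jurkat (Clone E6-1) cells, 5000/well in complete medium, exposed to compounds for 40 hr at 37C; intracellular ATP measured by CellTiter-Glo luminescence after 20 min at room temperature. AC50 from Hill fits.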
# [5] = Cell Viability - Hek293 (AID 427;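 active means compounds whose dose-response curve shows a full or clear partial loss of cell viability, called from curve shape rather than a numeric limit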;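 further: potency means the concentration at half of the fitted maximal effect; cells exposed to compound for 40 hours at 37 °C before reading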); details: qHTS
# Method in brief: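 HEK293 cells in complete medium were exposed to compound for 40 hr at 37 °C, then cellular ATP was read by CellTiter-Glo luminescence. Data were normalized to DMSO (basal) and 100 uM tamoxifen (100% inhibition), and AC50 came from Hill fits.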
# [6] = Cell Viability - HepG2 (AID 433; calls by dose curve;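 further: potency means the concentration at half of the fitted maximal effect; potency for ATP loss meaning cytotoxicity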); details: qHTS
# Method in brief: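 HepG2 cells, 1500 per well, treated 40 hr at 37 °C in complete medium; viability from intracellular ATP by CellTiter-Glo luminescence. Normalized to DMSO and 100 uM tamoxifen; AC50 from Hill fit of qHTS concentration-response.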
# [7] = Cell Viability - MRC5 (AID 434; calls by dose curve;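 further: potency means the concentration at half of the fitted maximal effect; potency reflects cytotoxicity seen as loss of intracellular ATP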); details: MRC5 lung fibroblast viability, qHTS
# Method in brief: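 qHTS cytotoxicity in human lung fibroblast MRC5 cells; 40 hr treatment, 37 °C; cellular ATP by luciferase luminescence; DMSO = 0%, 100 uM tamoxifen = 100% inhibition; Hill-fit AC50.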
# [8] = Cell Viability - SK-N-SH (AID 435; calls by dose curve;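 further: potency means the concentration at half of the fitted maximal effect; compound exposure lasted 40 h at 37 °C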); details: SK-N-SH neuroblastoma cell viability qHTS
# Method in brief: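 SK-N-SH neuroblastoma cells (1500/well) treated 40 h at 37 °C in complete medium; viability read as cellular ATP by CellTiter-Glo luminescence. Normalized to DMSO and 100 uM tamoxifen; AC50 from Hill fits of qHTS concentration-response.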
# [9] = NFAT Signaling Pathway (AID 444); details: Jurkat NFAT-bla M1, carbachol, beta-lactamase ratio, 5 h;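 further: carbachol stimulus at about its EC50 of 1 µM final; on the % scale 0 is the no-effect control and ±100 the full control effect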
# Method in brief: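 Read-out: CCF4 FRET ratio (460 nm/530 nm) after 1 h RT dye loading, used for %activity and AC50 from titration series. Cells: Jurkat NFAT-β-lactamase/M1 line, treated with compound plus 1 uM carbachol for 5 h, 37 °C.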
structure (smiles),measurement,setting,value
CCCCNC(=O)NS(=O)(=O)c1ccc(C)cc1,"activity change, negative = inhibition",[1]; at 17.2 µM (top of the series),-5% and 1.1%
same,"activity change, negative = inhibition",[1]; at 38 µM (top of the series),6.49%
same,Potency,[2],inactive
same,Potency,[3],> 92 µM
same,Potency,[4],> 92 µM
same,Potency,[5],> 92 µM
same,Potency,[6],> 92 µM
same,Potency,[7],> 92 µM
same,Potency,[8],> 92 µM
same,"activity change, negative = inhibition",[9]; at 17.2 µM (top of the series),-4.27%
same,"activity change, negative = inhibition",[9]; at 38 µM (top of the series),12.5%
CNCCCN1c2ccccc2CCc2ccccc21,"activity change, negative = inhibition",[1]; at 17.2 µM (top of the series),29.5% and 18.8%
CC(=O)Oc1cc(C(C)C)c(OCCN(C)C)cc1C,"activity change, negative = inhibition",[1]; at 17.2 µM (top of the series),7.18%
same,"activity change, negative = inhibition",[1]; at 38 µM (top of the series),22.7%
same,Potency,[2],7.94 µM (active) and 3.16 µM (active)
CN(C)C(=O)Oc1ccc[n+](C)c1,"activity change, negative = inhibition",[1]; at 17.2 µM (top of the series),8.22%
same,"activity change, negative = inhibition",[1]; at 38 µM (top of the series),9.9%
same,Potency,[2],inactive
same,"activity change, negative = inhibition",[9]; at 17.2 µM (top of the series),4.78%
same,"activity change, negative = inhibition",[9]; at 38 µM (top of the series),12%
CN(C)CC/C=C1\c2ccccc2COc2ccccc21,"activity change, negative = inhibition",[1]; at 17.2 µM (top of the series),22.2%
same,"activity change, negative = inhibition",[1]; at 38 µM (top of the series),23.8%
same,Potency,[2],12.6 µM (active) and 5.01 µM (active) and 15.8 µM (active)
same,"activity change, negative = inhibition",[9]; at 17.2 µM (top of the series),-44.9% (active)
Cc1ccc(Cl)c(Nc2ccccc2C(=O)O)c1Cl,"activity change, negative = inhibition",[1]; at 17.2 µM (top of the series),-18.4%
same,"activity change, negative = inhibition",[1]; at 38 µM (top of the series),-15.5%
same,Potency,[2],inactive
same,"activity change, negative = inhibition",[9]; at 17.2 µM (top of the series),-24% and 22.1%
same,"activity change, negative = inhibition",[9]; at 38 µM (top of the series),0.114%
CC(C)NNC(=O)c1ccncc1,"activity change, negative = inhibition",[1]; at 17.2 µM (top of the series),5.09%
same,"activity change, negative = inhibition",[1]; at 38 µM (top of the series),-0.742%
same,Potency,[2],inactive
same,"activity change, negative = inhibition",[9]; at 17.2 µM (top of the series),-0.394%
same,"activity change, negative = inhibition",[9]; at 38 µM (top of the series),-0.596%
Cc1nc2sccn2c(=O)c1CCN1CCC(=C(c2ccc(F)cc2)c2ccc(F)cc2)CC1,"activity change, negative = inhibition",[1]; at 17.2 µM (top of the series),-9.89%
same,"activity change, negative = inhibition",[1]; at 38 µM (top of the series),-17.2%
same,Potency,[2],inactive
CCN(CC)CCNC(=O)c1cc(S(C)(=O)=O)ccc1OC,"activity change, negative = inhibition",[1]; at 17.2 µM (top of the series),-0.734% and 2.54%
same,"activity change, negative = inhibition",[1]; at 38 µM (top of the series),5.15%
same,Potency,[2],inactive
same,"activity change, negative = inhibition",[9]; at 17.2 µM (top of the series),-6.77% and -21.4%
same,"activity change, negative = inhibition",[9]; at 38 µM (top of the series),-5.52%
CC(=O)Nc1nnc(S(N)(=O)=O)s1,"activity change, negative = inhibition",[1]; at 17.2 µM (top of the series),2.87%
same,"activity change, negative = inhibition",[1]; at 38 µM (top of the series),2.53%
same,Potency,[2],inactive
same,"activity change, negative = inhibition",[9]; at 17.2 µM (top of the series),-0.673% and -9.62%
same,"activity change, negative = inhibition",[9]; at 38 µM (top of the series),2.29%
CC(C)(C)NCC(O)c1cc(O)cc(O)c1 (stereo not drawn),"activity change, negative = inhibition",[1]; at 17.2 µM (top of the series),-16.4%
CC[N+](C)(C)c1cccc(O)c1,"activity change, negative = inhibition",[1]; at 17.2 µM (top of the series),1.89% and 0.722%
same,"activity change, negative = inhibition",[1]; at 38 µM (top of the series),2.69%
same,Potency,[2],inactive
same,"activity change, negative = inhibition",[9]; at 17.2 µM (top of the series),-26.4%
same,"activity change, negative = inhibition",[9]; at 38 µM (top of the series),-18.1%
CCN(CC)CCNC(=O)c1ccc(NC(C)=O)cc1,"activity change, negative = inhibition",[1]; at 17.2 µM (top of the series),-5.32%
same,"activity change, negative = inhibition",[1]; at 38 µM (top of the series),9.43%
same,Potency,[2],inactive
same,"activity change, negative = inhibition",[9]; at 17.2 µM (top of the series),-13.8%
same,"activity change, negative = inhibition",[9]; at 38 µM (top of the series),-8.68%
COc1cc(C(=O)OCCCN2CCCN(CCCOC(=O)c3cc(OC)c(OC)c(OC)c3)CC2)cc(OC)c1OC,"activity change, negative = inhibition",[1]; at 17.2 µM (top of the series),24.5%
same,"activity change, negative = inhibition",[1]; at 38 µM (top of the series),15.7%
CN(C)C(=O)Oc1cccc([N+](C)(C)C)c1,"activity change, negative = inhibition",[1]; at 17.2 µM (top of the series),6.9% and 1.34% and 7.06%
same,"activity change, negative = inhibition",[1]; at 38 µM (top of the series),-1.33%
same,Potency,[2],inactive
same,"activity change, negative = inhibition",[9]; at 17.2 µM (top of the series),-14.6% and 15.5% and 0.313%
same,"activity change, negative = inhibition",[9]; at 38 µM (top of the series),13%
CCOC(=O)C1=C(C)NC(C)=C(C(=O)OC)C1c1cccc(Cl)c1Cl (stereo not drawn),"activity change, negative = inhibition",[1]; at 17.2 µM (top of the series),-7.25%
CCCC(C(=O)OCCN(CC)CC)(c1ccccc1)c1ccccc1,"activity change, negative = inhibition",[1]; at 17.2 µM (top of the series),16.9%
same,"activity change, negative = inhibition",[1]; at 38 µM (top of the series),20.9%
same,Potency,[2],inactive
c1cnc(N2CCN(Cc3ccc4c(c3)OCO4)CC2)nc1,"activity change, negative = inhibition",[1]; at 17.2 µM (top of the series),-7.76%
same,"activity change, negative = inhibition",[1]; at 38 µM (top of the series),13.9%
same,Potency,[2],6.31 µM (active) and 3.16 µM (active) and 2 µM (active)
CC1=NS(=O)(=O)c2cc(Cl)ccc2N1,"activity change, negative = inhibition",[1]; at 17.2 µM (top of the series),5.8% and -6.56%
same,"activity change, negative = inhibition",[1]; at 38 µM (top of the series),-8.76%
same,Potency,[2],7.94 µM (active) and 3.16 µM (active) and 2 µM (active)
same,"activity change, negative = inhibition",[9]; at 17.2 µM (top of the series),-1.94% and 7.03%
same,"activity change, negative = inhibition",[9]; at 38 µM (top of the series),2.63%
CN1CCN(CC(=O)N2c3ccccc3C(=O)Nc3cccnc32)CC1,"activity change, negative = inhibition",[1]; at 17.2 µM (top of the series),-3.75% and 6.17%
same,"activity change, negative = inhibition",[1]; at 38 µM (top of the series),9.42%
same,Potency,[2],inactive
same,"activity change, negative = inhibition",[9]; at 17.2 µM (top of the series),-94.8% (active)
O=C1NCN(c2ccccc2)C12CCN(CCCC(c1ccc(F)cc1)c1ccc(F)cc1)CC2,"activity change, negative = inhibition",[1]; at 17.2 µM (top of the series),-2.84%
same,"activity change, negative = inhibition",[1]; at 38 µM (top of the series),1.17%
same,Potency,[2],12.6 µM (active)
COc1ccc(CCN(C)CCCC(C#N)(c2cc(OC)c(OC)c(OC)c2)C(C)C)cc1OC (stereo not drawn),"activity change, negative = inhibition",[1]; at 17.2 µM (top of the series),-6.26%
C#CCN(C)CCCOc1ccc(Cl)cc1Cl,"activity change, negative = inhibition",[1]; at 17.2 µM (top of the series),-12.7%
same,"activity change, negative = inhibition",[1]; at 38 µM (top of the series),-0.876%
same,Potency,[2],631 nM (active) and 158 nM (active)
same,"activity change, negative = inhibition",[9]; at 17.2 µM (top of the series),-4.25%
same,"activity change, negative = inhibition",[9]; at 38 µM (top of the series),-1.82%
CCNC(=O)N1CCN(CCCC(c2ccc(F)cc2)c2ccc(F)cc2)CC1,"activity change, negative = inhibition",[1]; at 38 µM (top of the series),1.34%
CCOC(=O)C1=C(C)NC(C)=C(C(=O)OC)C1c1cccc([N+](=O)[O-])c1 (stereo not drawn),"activity change, negative = inhibition",[1]; at 17.2 µM (top of the series),-25.4%
c1ccc2c(c1)CCCC2C1=NCCN1 (stereo not drawn),"activity change, negative = inhibition",[1]; at 17.2 µM (top of the series),6.93%
O=C(O)CN(CCN(CC(=O)O)CC(=O)O)CCN(CC(=O)O)CC(=O)O,"activity change, negative = inhibition",[1]; at 17.2 µM (top of the series),-3.91%
same,"activity change, negative = inhibition",[1]; at 38 µM (top of the series),10%
same,Potency,[2],inactive
same,"activity change, negative = inhibition",[9]; at 17.2 µM (top of the series),-4.47%
same,"activity change, negative = inhibition",[9]; at 38 µM (top of the series),2.2%
